Where “and” joins values, the source holds several entries; their conditions need not be identical. Identical values can stand only once. The source holds several records for some structures; these can differ, active in one and inactive in another. Calls of active or inactive are those of the source. Rule for the calls: active = hit-call score of the fitted dose curve at least 0.9, where 1 is the maximum; inactive = score below 0.9.
What was measured:
[1] = ATG_PBREM_CIS: Attagene CIS-FACTORIAL HepG2 Assay for human Phenobarbital-responsive Enhancer Module (PBREM) (AID 2282955); conditions: HepG2 PBREM cis-reporter, Attagene multiplexed transcription; actives raise or lower the signal
Summary of the method: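 Cells were transfected with cis-element reporter units and treated for 24 h, after which RNA was extracted and reporter transcripts measured by RT-PCR and capillary electrophoresis.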

[2] = target: Paired box protein Pax-6 (Homo sapiens) (UniProt P26367); assay: ATG_Pax6_CIS: Attagene CIS-FACTORIAL HepG2 Assay for human Paired Box 6 (PAX6) (AID 2282956); conditions: HepG2 CIS-FACTORIAL PAX6 reporter transcription, RNA readout; actives raise or lower the signal
Summary of the method: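 Readout: reporter transcript fluorescence after RT-PCR and capillary electrophoresis. Cells: HepG2, transiently transfected with cis-regulated MRTUs. Exposure 24 h. Gain or loss of signal fitted bidirectionally relative to DMSO.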

[3] = ATG_PXRE_CIS: Attagene CIS-FACTORIAL HepG2 Assay for human Pregnane X Receptor Element (PXRE) (AID 2282957); conditions: HepG2 Attagene CIS-FACTORIAL PXRE reporter, mRNA; actives raise or lower the signal
Summary of the method: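 Endogenous transcription factor activity in HepG2 was gauged through induction of reporter mRNA driven by a cis-regulating promoter element, sampled 24 h post-treatment. Activity was fitted in both directions against DMSO negative control.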

[4] = ATG_PPRE_CIS: Attagene CIS-FACTORIAL HepG2 Assay for human Peroxisome Proliferator-activated Response Element (PPRE) (AID 2282958); conditions: HepG2 PPRE cis-element reporter, Attagene transcription factor profiling; actives raise or lower the signal
Summary of the method: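 In this cell-based multiplex, a PPRE cis element drives a reporter sequence in transiently transfected HepG2 cells. Following 24 h treatment, labeled cDNA amplicons are sized and quantified by capillary electrophoresis, with DMSO defining baseline.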

[5] = ATG_RORE_CIS: Attagene CIS-FACTORIAL HepG2 Assay for human RAR-related Orphan Receptor Element (RORE) (AID 2282959); conditions: HepG2 Attagene cis-factorial RORE reporter, mRNA; actives raise or lower the signal
Summary of the method: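 Endogenous factor activity at a cis response element is read as reporter transcript levels in HepG2 cells, 24 h post-dose. Transcripts are quantified by RT-PCR with capillary electrophoresis, and data fitted in both directions against DMSO.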

[6] = ATG_Sox_CIS: Attagene CIS-FACTORIAL HepG2 Assay for human SRY-box transcription factor (SOX) (AID 2282960); conditions: HepG2 Attagene cis-factorial SOX reporter, mRNA; actives raise or lower the signal
Summary of the method: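 Measures mRNA induction of a SOX1-associated reporter in HepG2 after 24 h dosing. Fluorescently labelled RT-PCR fragments are separated by capillary electrophoresis, and gain or loss relative to DMSO control is fitted.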

[7] = target: Transcription factor Sp1 (Homo sapiens) (UniProt P08047); assay: ATG_Sp1_CIS: Attagene CIS-FACTORIAL HepG2 Assay for human Specificity Protein 1 (Sp1) (AID 2282961); conditions: HepG2 Sp1 cis-reporter transcription, actives raise or lower the signal
Summary of the method: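 Cells: HepG2, transiently transfected with cis-regulated multiplexed reporters. Exposure: 24 h. Detection: reporter transcripts amplified, fluorescently labeled, restriction-digested and sized by capillary electrophoresis. Analysis: bidirectional fit relative to DMSO.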

[8] = ATG_SREBP_CIS: Attagene CIS-FACTORIAL HepG2 Assay for human Sterol Regulatory Element Binding (SREBP) (AID 2282962); conditions: HepG2 Attagene cis-factorial SREBP reporter, mRNA; actives raise or lower the signal
Summary of the method: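 Readout: fluorescent reporter-transcript peaks resolved by capillary electrophoresis after RT-PCR. Cells were human HepG2 carrying transfected cis-promoter reporter constructs, dosed for 24 h. Gain or loss of signal was fitted against DMSO controls.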

[9] = ATG_TA_CIS: Attagene CIS-FACTORIAL HepG2 Assay for human TA Basal Promoter (AID 2282964); conditions: HepG2 Attagene CIS-factorial TA basal promoter reporter; actives raise or lower the signal
Summary of the method: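 Transient MRTU transfection of HepG2 preceded 24 h compound exposure. Reporter mRNA levels were then read by RT-PCR with capillary electrophoresis, and this background-control endpoint was fitted bidirectionally to DMSO.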

[10] = target: Signal transducer and activator of transcription 3 (Homo sapiens) (UniProt P40763); assay: ATG_STAT3_CIS: Attagene CIS-FACTORIAL HepG2 Assay for human Signal Transducer and Activator of Transcription 3 (STAT3) (AID 2282963); conditions: HepG2, Attagene cis-factorial STAT3 reporter transcription; actives raise or lower the signal
Summary of the method: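 Fluorescence intensity of 6-FAM-labelled reporter fragments, separated by capillary electrophoresis after RT-PCR, gave the signal. Cells were HepG2 transfected with cis-element reporter units and treated 24 h; fitting was bidirectional relative to DMSO.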

Measured: AC50

Sequence of Paired box protein Pax-6 (Homo sapiens) (P26367 whole entry, looked up): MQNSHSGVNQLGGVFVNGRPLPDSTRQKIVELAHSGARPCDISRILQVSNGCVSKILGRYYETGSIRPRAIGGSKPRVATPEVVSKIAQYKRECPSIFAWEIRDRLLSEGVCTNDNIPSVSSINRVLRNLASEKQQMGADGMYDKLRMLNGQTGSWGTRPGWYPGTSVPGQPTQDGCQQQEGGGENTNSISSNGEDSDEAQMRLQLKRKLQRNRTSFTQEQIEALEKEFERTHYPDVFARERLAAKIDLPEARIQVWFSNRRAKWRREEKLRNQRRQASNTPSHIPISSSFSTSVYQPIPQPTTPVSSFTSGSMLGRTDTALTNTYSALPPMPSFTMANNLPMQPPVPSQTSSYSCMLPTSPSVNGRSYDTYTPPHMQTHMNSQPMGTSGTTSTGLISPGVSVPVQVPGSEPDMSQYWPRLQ
Sequence of Transcription factor Sp1 (Homo sapiens) (P08047 whole entry, looked up): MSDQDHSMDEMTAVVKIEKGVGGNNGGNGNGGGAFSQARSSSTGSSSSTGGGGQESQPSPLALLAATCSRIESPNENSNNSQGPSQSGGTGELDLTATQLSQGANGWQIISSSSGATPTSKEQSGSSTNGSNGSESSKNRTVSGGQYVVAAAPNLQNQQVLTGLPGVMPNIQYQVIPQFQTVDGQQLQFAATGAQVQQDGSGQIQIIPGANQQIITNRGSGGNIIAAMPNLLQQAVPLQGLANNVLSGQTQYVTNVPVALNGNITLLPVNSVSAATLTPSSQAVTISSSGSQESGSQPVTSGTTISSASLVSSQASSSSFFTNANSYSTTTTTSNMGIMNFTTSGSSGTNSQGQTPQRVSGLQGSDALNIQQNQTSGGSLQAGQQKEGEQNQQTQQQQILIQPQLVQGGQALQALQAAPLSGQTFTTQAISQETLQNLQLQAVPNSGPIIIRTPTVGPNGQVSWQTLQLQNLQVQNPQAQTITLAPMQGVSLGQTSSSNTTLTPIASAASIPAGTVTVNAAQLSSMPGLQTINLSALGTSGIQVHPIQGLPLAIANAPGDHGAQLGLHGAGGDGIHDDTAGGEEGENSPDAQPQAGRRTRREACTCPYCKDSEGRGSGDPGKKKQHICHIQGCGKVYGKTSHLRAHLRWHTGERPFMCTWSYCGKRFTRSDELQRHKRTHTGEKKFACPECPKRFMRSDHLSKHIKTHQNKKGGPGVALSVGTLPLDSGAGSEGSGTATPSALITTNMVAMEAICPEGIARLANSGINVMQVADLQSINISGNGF
Sequence of Signal transducer and activator of transcription 3 (Homo sapiens) (P40763 whole entry, looked up, the tested form may be a part): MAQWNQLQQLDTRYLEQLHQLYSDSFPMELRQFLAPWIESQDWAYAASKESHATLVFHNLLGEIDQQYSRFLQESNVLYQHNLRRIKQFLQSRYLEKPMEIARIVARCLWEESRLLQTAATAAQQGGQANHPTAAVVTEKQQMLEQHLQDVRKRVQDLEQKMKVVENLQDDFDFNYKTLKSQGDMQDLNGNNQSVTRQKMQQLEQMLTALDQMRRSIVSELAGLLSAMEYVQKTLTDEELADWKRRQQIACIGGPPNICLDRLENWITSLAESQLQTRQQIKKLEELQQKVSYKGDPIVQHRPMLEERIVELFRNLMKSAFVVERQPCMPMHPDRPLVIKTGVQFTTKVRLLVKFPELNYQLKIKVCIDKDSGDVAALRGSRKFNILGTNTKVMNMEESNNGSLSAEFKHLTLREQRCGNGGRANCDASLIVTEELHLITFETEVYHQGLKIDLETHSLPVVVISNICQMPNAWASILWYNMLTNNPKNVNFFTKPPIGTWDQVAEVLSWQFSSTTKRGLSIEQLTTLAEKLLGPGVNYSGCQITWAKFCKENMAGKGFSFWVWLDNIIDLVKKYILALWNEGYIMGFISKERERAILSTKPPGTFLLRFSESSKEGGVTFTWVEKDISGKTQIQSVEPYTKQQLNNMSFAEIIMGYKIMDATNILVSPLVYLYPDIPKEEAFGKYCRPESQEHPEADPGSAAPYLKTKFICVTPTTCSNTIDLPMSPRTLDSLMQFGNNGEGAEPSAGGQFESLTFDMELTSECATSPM

CC1(c2ccc(Oc3ccccc3)cc2)OC(=O)N(Nc2ccccc2)C1=O (stereo unspecified)
active: [3] 2.24 µM | [4] 1.21 µM
not listed: [10]
inactive: all other assays above

Clc1ccccc1-c1nnc(-c2ccccc2Cl)nn1
active: [4] 8.03 µM
not listed: [10]
inactive: all other assays above

O=C(O)COc1ccc(Cl)cc1Cl
inactive: [2] | [3] | [6] | [7] | [8] | [9]

O=[N+]([O-])/N=C1\NCCN1Cc1ccc(Cl)nc1
active: [3] 30.6 µM
not listed: [4]
inactive: all other assays above

O=C(NC(=O)c1c(F)cccc1F)Nc1ccc(OC(F)(F)C(F)OC(F)(F)F)c(Cl)c1 (stereo unspecified)
active: [4] 20.9 µM
not listed: [1] | [10]
inactive: all other assays above

O=S1OCC2C(CO1)C1(Cl)C(Cl)=C(Cl)C2(Cl)C1(Cl)Cl (stereo unspecified)
active: [3] 1.47 µM
not listed: [4] | [10]
inactive: all other assays above

N#Cc1c(Cl)c(Cl)c(Cl)c(C#N)c1Cl
active: [3] 0.121 µM
not listed: [10]
inactive: all other assays above

COC(=O)c1ccccc1S(=O)(=O)NC(=O)N(C)c1nc(C)nc(OC)n1
active: [3] 64.7 µM
not listed: [5] | [10]
inactive: all other assays above

Cc1[nH]c(=O)n(C(C)(C)C)c(=O)c1Cl
active: [1] 80.8 µM | [7] 50 µM
not listed: [4] | [10]
inactive: all other assays above

CCOc1nc(NC)nc(NC(=O)NS(=O)(=O)c2ccccc2C(=O)OC)n1
not listed: [10]
inactive: all other assays above

CCN(CC)C(=O)SCc1ccc(Cl)cc1
active: [3] 4.49 µM | [5] 19 µM
inactive: [2] | [6] | [7] | [8] | [9]

CC(C)OC(=O)Nc1cccc(Cl)c1
active: [3] 15.5 µM | [4] 47.1 µM
not listed: [1] | [10]
inactive: all other assays above

ClC1C(Cl)C(Cl)C(Cl)C(Cl)C1Cl (stereo unspecified)
inactive: [2] | [4] | [6] | [7] | [8] | [9]
active: [3] 2.93 µM [middle of 4 runs] | [7] 100 µM and 70.3 µM | [8] 67.6 µM

CC[C@H](C)[C@H]1O[C@]2(C=C[C@@H]1C)C[C@@H]1C[C@@H](C/C=C(\C)[C@@H](O[C@H]3C[C@H](OC)[C@@H](O[C@H]4C[C@H](OC)[C@@H](O)[C@H](C)O4)[C@H](C)O3)[C@@H](C)/C=C/C=C3\CO[C@@H]4[C@H](O)C(C)=C[C@@H](C(=O)O1)[C@]34O)O2 (tested in a mixture with another compound)
active: [3] 1.75 µM
not listed: [4] | [5] | [10]
inactive: all other assays above

CNC(=O)/C=C(\C)OP(=O)(OC)OC
not listed: [5] | [10]
inactive: all other assays above

C#CCN1C(=O)COc2cc(F)c(N3C(=O)C4=C(CCCC4)C3=O)cc21
active: [3] 23.8 µM | [4] 12.5 µM
not listed: [5] | [10]
inactive: all other assays above

CCC(C)Nc1c([N+](=O)[O-])cc(C(C)(C)C)cc1[N+](=O)[O-] (stereo unspecified)
active: [3] 3.43 µM | [5] 24.1 µM
not listed: [1] | [10]
inactive: all other assays above

[2H]C1([2H])[n+]2ccccc2-c2cccc[n+]2C1([2H])[2H]
active: [3] 18.6 µM | [8] 13.3 µM
not listed: [10]
inactive: all other assays above

CCOC1Oc2ccc(OS(C)(=O)=O)cc2C1(C)C (stereo unspecified)
active: [1] 34 µM | [3] 5.08 µM | [4] 30.8 µM
not listed: [10]
inactive: all other assays above

COC(=O)c1ccccc1S(=O)(=O)NC(=O)Nc1nc(C)nc(OC)n1
inactive: [2] | [3] | [6] | [7] | [8] | [9]

O=C(O)C(F)(F)C(F)(F)C(F)(F)C(F)(F)C(F)(F)C(F)(F)C(F)(F)F
active: [3] 34.1 µM and 41 µM and 41.5 µM
inactive: [2] | [3] | [6] | [7] | [8] | [9]

O=S(=O)(O)C(F)(F)C(F)(F)C(F)(F)C(F)(F)C(F)(F)C(F)(F)C(F)(F)C(F)(F)F
active: [5] 133 µM | [6] 52.8 µM | [7] 26.5 µM and 53.3 µM | [8] 68.7 µM | [9] 55.9 µM
inactive: [2] | [5] | [6] | [7] | [8] | [9]

CCCN(CCC)c1c([N+](=O)[O-])cc(C(F)(F)F)cc1[N+](=O)[O-]
active: [3] 6.82 µM
not listed: [10]
inactive: all other assays above

O=C1c2ccccc2C(=O)N1SC(Cl)(Cl)Cl
active: [3] 15.8 µM
not listed: [10]
inactive: all other assays above

CCOCN(C(=O)CCl)c1c(C)cccc1CC
active: [3] 0.468 µM
not listed: [4] | [10]
inactive: all other assays above

Cc1cc(C)nc(NC(=O)NS(=O)(=O)c2ccccc2C(=O)OC2COC2)n1
active: [8] 81.9 µM
not listed: [10]
inactive: all other assays above

COc1nn(CSP(=S)(OC)OC)c(=O)s1
active: [1] 50 µM | [3] 15.6 µM
not listed: [10]
inactive: all other assays above

COP(=O)(OC)OC=C(Cl)Cl
active: [3] 21.8 µM | [4] 22.9 µM
not listed: [1] | [10]
inactive: all other assays above

C[C@H]1[C@H](c2ccc(Cl)cc2)SC(=O)N1C(=O)NC1CCCCC1
active: [1] 27.2 µM | [3] 1.93 µM | [5] 17.5 µM
not listed: [4]
inactive: all other assays above

From PubChem BioAssay (EPA / NIEHS)
